Screens (PubChem)
D2 ag-1: activates the human D2 dopamine receptor; P14416; HEK293 T-REx D2 cells, calcium flux agonist mode; activation, % at 2 µM; actives 0.53% (n = 340,000); AID 485358;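 active means activation over 3 SD above normal in the single-dose calcium agonist read, cut at about 30% in these data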
Target sequence (P14416 whole entry, looked up): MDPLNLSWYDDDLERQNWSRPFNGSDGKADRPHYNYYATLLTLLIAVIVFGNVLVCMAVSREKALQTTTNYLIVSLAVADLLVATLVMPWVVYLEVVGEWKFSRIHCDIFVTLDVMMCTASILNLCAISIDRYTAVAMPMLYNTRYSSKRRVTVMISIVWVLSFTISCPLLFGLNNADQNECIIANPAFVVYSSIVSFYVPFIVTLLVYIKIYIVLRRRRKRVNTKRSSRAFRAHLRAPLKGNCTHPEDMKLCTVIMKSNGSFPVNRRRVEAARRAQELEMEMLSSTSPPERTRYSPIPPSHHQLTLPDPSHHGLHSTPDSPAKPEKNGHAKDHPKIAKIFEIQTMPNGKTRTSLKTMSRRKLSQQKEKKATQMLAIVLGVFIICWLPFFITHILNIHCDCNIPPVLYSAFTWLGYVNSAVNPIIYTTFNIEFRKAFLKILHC
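HEK293 Trex D2 cells, tetracycline-induced, o/n 30 C 5% CO2; no-wash Ca dye, RT 30–90 min; 10-cycle baseline, 23 nl cpd added, kinetic Ca read 180 s; agonist hits = positive Ca response.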
D2 PAM-1: positive allosteric modulators of human D2 dopamine receptor; P14416; HEK293 T-REx D2, calcium flux, EC20 dopamine potentiation; potentiation, % at 10 µM; actives 0.34% (n = 340,000); AID 485347;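 active means potentiation over 3 SD above the plate norm, cut at about 30% in these data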
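Tetracycline-induced HEK293 T-REx cells force-coupled to calcium signalling expressed D2; compounds were pin-added after a 10 s baseline, read kinetically 180 s, then an EC20 dopamine challenge followed with a further 180 s calcium read.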
D2 PAM-2: human D2 receptor positive allosteric modulation | DiscoveRx D2 beta-arrestin cells, luminescence, 90 min; 100% = 57 uM dopamine signal | potentiation, % (concentration not given with the values) | actives 0.23% (n = 360,000) | AID 624464; in the data active means potentiation above about 50%
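PathHunter beta-arrestin assay in DiscoveRx D2 cells. Compounds were added with an EC20 of dopamine (50 nM final) for 90 min at 37 deg C. Luminescence was read 1 h after detection reagent, with 57 uM dopamine as the EC100 control.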
D2 ag-2: activates the human D2 dopamine receptor; P14416; DiscoveRx PathHunter D2 beta-arrestin, luminescence, 90 min; 100% = 57 uM dopamine signal; activation, % (test concentration not listed); actives 0.084% (n = 360,000); AID 624465; in the data active means activation above about 40%
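DiscoveRx PathHunter D2 beta-arrestin cells (2,100/well) attached overnight, then compound-stimulated 90 min at 37 C in HBSS/10 mM HEPES/0.1% Tween-20 buffer; beta-galactosidase complementation read by luminescence after 1 h at ambient temperature. Dopamine 57 uM final (EC100) as control.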
D2 antag: D2 dopamine receptor (human) antagonism. HEK293 TREx D2 cells, calcium flux, dopamine EC80. actives 2% (n = 340,000). AID 485344. P14416. inhibition, % at 10 µM; in the data active means inhibition above about 30%; inactive means below that, where a call was filed
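Tetracycline-induced HEK293 T-REx cells expressing D2 force-coupled to calcium signalling were dye-loaded, exposed to compound for 180 s, then challenged with an EC80 of dopamine; calcium flux was followed kinetically for a further 180 s.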
Each line names hits and unclear results; the compound was inactive in the other large screens. Rows were chosen to be rich in hits. Some 2.4% of all compounds tested hit in one or more screens of this group.

Cc1ccc(C(c2sc3nc(-c4ccco4)nn3c2O)N2CCN(c3ccc(F)cc3)CC2)cc1 (centres undefined)	none (no result: D2 PAM-2, D2 ag-2, D2 antag)
CCc1ccc(NC(=O)Cn2c(-c3cncs3)nc3ccccc32)cc1	none (no result: D2 PAM-1, D2 PAM-2, D2 ag-2, D2 antag)
COc1ccc(/C=C/c2c(-c3ccc(OC)cc3)oc3ccccc23)cc1	none
O=S(=O)(c1ccc(F)cc1)N1CCC(N2CCCCCC2)CC1	D2 antag 42.0
CCOc1ccc(CNC(=O)CS(=O)(=O)c2cccc3nsnc23)cc1	none (no result: D2 PAM-2, D2 ag-2, D2 antag)
C=CCN(CC=C)CCOc1ccc(C)cc1[N+](=O)[O-]	D2 antag 38.3
Cc1ccc(C)c(OCCC(=O)OCC(=O)N2c3ccccc3NC(=O)C2(C)C)c1	D2 antag 42.3
O=C(COc1ccccc1)N1CCN(c2ccccc2)CC1	D2 antag 30
COc1ccc(NC(=O)C/C(C)=N/NC(=O)c2ccccn2)c(OC)c1	D2 PAM-1 30
NS(=O)(=O)c1ccc(CCNC(=O)C2CCN(S(=O)(=O)c3ccccc3)CC2)cc1	none
O=C(NNC(=O)c1cc2ccccc2o1)c1ccc(F)cc1	none
CCOc1ccccc1C(=O)NC(C)c1ccc2c(c1)OCO2 (centres undefined)	D2 antag 40
COc1ccc(/C=C/C(=O)Nc2ccccc2C(=O)O)cc1	D2 antag 33.7
Cc1ccc(-c2csc(NC(=O)C[n+]3cc(-c4ccc(C)cc4)n4c3CCC4)n2)cc1	none
Cc1cccc(/C(N)=N/OC(=O)c2ccc3c(c2)OCO3)c1	D2 PAM-2 57, D2 ag-2 inconclusive
COc1ccc(NC(=O)COC(C)=O)cc1Cl	none
C=CCc1cc(OC)ccc1OCCOCCN1CCc2ccccc2C1	D2 antag 84
O=S(=O)(c1ccc(Cl)cc1)n1cccn1	D2 antag 40
Cc1cccc(C)c1OCC1CNC(=O)O1 (centres undefined)	D2 antag 36
COc1ccc(-c2nc3sc(CCNC(=O)c4ccc(C(C)(C)C)cc4)c(C)n3n2)cc1	none (no result: D2 PAM-2, D2 ag-2, D2 antag)
CC(C)c1ccc(-n2nnnc2SCC(=O)NC2CC2)cc1	none
O=C(CSc1nnnn1Cc1ccccc1)NCCc1ccccc1	D2 antag 32
CC1=C(C(=O)OCc2ccccc2)C(c2ccccc2)NC(=O)N1 (centres undefined)	D2 PAM-2 53
CN(C)c1ccc(C(CNS(=O)(=O)c2ccc(Cl)cc2)N2CCCC2)cc1 (centres undefined)	none (no result: D2 PAM-2, D2 ag-2, D2 antag)
O=C(N1CCCCC1)N1CCN(S(=O)(=O)c2ccccc2)CC1	D2 PAM-1 70.0
COc1cccc(NC(=O)c2oc3ccccc3c2NC(=O)C23CC4CC(CC(C4)C2)C3)c1	none (no result: D2 PAM-2, D2 ag-2, D2 antag)
O=C(Cn1cc(/C=N/O)c2ccccc21)N1CCOCC1	D2 antag 39
CCOc1ccccc1C(=O)NC1CC2CCCC(C1)N2C1CC1 (centres undefined)	none
Cc1ccc(C(C)C)c(OCCNCc2ccccc2)c1	D2 antag 67.2
O=C(NCc1ccccc1)C(=O)Nc1nc(C23CC4CC(CC(C4)C2)C3)cs1	D2 antag 32.2
CC(C)CC(=O)N1CCC(N2CCN(c3ccccc3)CC2)CC1	D2 PAM-2 inconclusive, D2 ag-2 inconclusive
Cc1ccc(-c2onc3ccc(C=O)cc23)cc1	D2 PAM-2 59.1
O=C1CSc2ccc(S(=O)(=O)NCc3ccc(Cl)cc3)cc2N1	D2 antag 36.0
CCCCOc1ccc(C(=O)Nc2onc3c2CCCC3)cc1	none (no result: D2 ag-1, D2 PAM-2, D2 ag-2, D2 antag)
CC1Cc2ccccc2N1C(=O)Cn1cc([N+](=O)[O-])cn1 (centres undefined)	D2 antag 39
Cc1nn(C)c(C(=O)NNC(=S)NCc2ccco2)c1Cl	D2 PAM-1 34
CCC(=O)Nc1ccc(CC)cc1-c1nc2ccccc2n(CC(=O)Nc2cccc(Cl)c2)c1=O	none (no result: D2 ag-1, D2 PAM-2, D2 ag-2, D2 antag)
O=C(c1cnccn1)N1CCCC(N2CCN(c3cccc(Cl)c3)CC2)C1 (centres undefined)	D2 ag-1 37
COc1cc(OC)cc(N(C(=O)c2snc(C(N)=O)c2N)C(C(=O)NCC2CCCO2)c2ccc(C)o2)c1 (centres undefined)	D2 PAM-1 34.6 (no result: D2 PAM-2, D2 ag-2)
Clc1ccc(-c2cn3c(n2)SCC3)cc1	none
CCC(C)NC(=O)CSc1nc2n[nH]c(C)c2c(=N)n1-c1cc(Cl)ccc1C (centres undefined)	none (no result: D2 PAM-2, D2 ag-2, D2 antag)
COc1ccc(OC)c(CCNC(=O)c2cc3cccc4c3n2CC(C)S4)c1 (centres undefined)	none (no result: D2 PAM-2, D2 ag-2, D2 antag)
Cc1ccc2c(CC(=O)N(Cc3ccc(Cl)cc3)Cc3ccco3)coc2c1	none (no result: D2 PAM-2, D2 ag-2, D2 antag)
Cc1ccc(CCNC(=O)c2sc3nc4n(c(=O)c3c2C)CCCC4)cc1	none (no result: D2 PAM-2, D2 ag-2, D2 antag)
CCOC(=O)c1ccc(NC(=O)c2nc[nH]c2C(=O)N2CCc3ccccc3C2)cc1	none
CSc1ccc(/C=C(\C(=O)O)c2ccc(S(=O)(=O)N3CCCC3)s2)cc1	D2 antag 36
CCN(Cc1ccccc1)S(=O)(=O)c1ccc(C(=O)Nc2nnc(-c3ccccc3OC)o2)cc1	D2 antag 42
COCCNCCCCOc1ccccc1-c1ccccc1	D2 antag 92.0
C1CCC(NC2=NCCO2)CC1	none (no result: D2 ag-1, D2 PAM-1, D2 antag)
O=C(CCNC(=O)N1CC(=O)Nc2ccccc21)NCc1ccc(F)cc1	D2 antag 51.6
O=C(O)CCSc1nc2ccccc2s1	none
Cc1sc2ncnc(N3CCC(C(=O)NNC(=O)COc4ccc(Cl)cc4)CC3)c2c1C	none (no result: D2 ag-1, D2 PAM-1, D2 antag)
O=C(NCCCN1CCN(c2ccc(F)cc2)CC1)C1CCCN(c2ncnc3c2nc2n3CCCCC2)C1 (centres undefined)	none
Cc1ccc(CC(=O)NCc2ccc(Cl)cc2)cc1	D2 antag 53
O=C(Nc1ccccc1)c1ccc(Br)c(S(=O)(=O)N2CCCCC2)c1	none (no result: D2 PAM-2, D2 ag-2, D2 antag)
Nc1nc2ccc(C(=O)N3CCCCC3)cc2s1	D2 antag 51.2
CCc1nn(C(CC)C(=O)NCCCN2CC(C)CC(C)C2)c(=O)c2cc3oc(C)cc3n12 (centres undefined)	D2 antag 63.7
COc1ccc2[nH]c3c(c2c1)CCN1C(=O)N([C@@H](C)C(=O)NCc2ccccc2)C(=O)[C@]31C	D2 ag-1 36
O=C(Nc1ccc2oc(-c3cccc4c(Br)cccc34)nc2c1)c1ccc(F)cc1	none (no result: D2 PAM-2, D2 ag-2, D2 antag)
COC(=O)c1ccc(/C=C/c2c(-c3ccc(OC)cc3)oc3ccccc23)cc1	D2 antag 47
Cc1oc(-c2cccs2)nc1CN1CCC(CO)(CCOc2ccccc2)CC1	D2 antag 54.1
COc1ccccc1NC(=O)NCC(=O)Nc1ccc(F)c(F)c1	none (no result: D2 ag-1, D2 PAM-1, D2 antag)
O=C(O)CC(c1ccc(Br)cc1)N1Cc2ccccc2C1=O (centres undefined)	D2 antag 42
CCc1cccc(NC(=O)C(CC)n2nc(C)c3sc4ccccc4c3c2=O)c1 (centres undefined)	none (no result: D2 PAM-2, D2 ag-2, D2 antag)
